About 83,000 compounds went through this panel and 20% of them were active in at least one assay; those are over-represented in the sample as a whole.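 Each cell line was grown in a 96-well plate and treated with one concentration of compound for 48 hours. Values below 10 were considered active.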 Unmarked numbers belong to inactive results. The source made the active and inactive calls.

Here are results for 35 molecules from PubChem BioAssay (NCI).

For this experiment, the system named is MOLT-4 leukemia. The experiment is described as follows: NCI-60 one-dose screen, 48 h (100 = growth as untreated, 0 = no growth, -100 = all killed). To be noted: 10 µM unless noted.
`COc1ccc(NC(=O)c2sc3nc(C)c(C(O)c4ccc(OC)cc4)cc3c2N)cc1` (stereo not given): the growth was 15.8%.

With `N#Cc1c(NC(=O)c2cccc(Br)c2)sc2c1CCCC2`, the growth is 52.3%.

For the molecule `Clc1ccc(C2CC(c3cccc(Nc4ccncc4)c3)=NN2c2ccccc2)cc1` (stereo not given), the growth was -6.03% (active).

Turning to `O=C(OCc1nc2nc(Cl)nc(N3CCOCC3)c2[nH]1)n1ccnc1`, the growth was 9.71% (active).

For `CC(=O)O[C@]1(C(C)=O)CC[C@H]2[C@@H]3C=C(Cl)C4=CC(=O)CC[C@]4(C)[C@H]3CC[C@@]21C`, the growth was 84.9%.

On to `CC(=O)c1c[nH]c2ccc(-c3ccnc(Nc4ccc(NC(=O)C5CCCC5)c(CN5CCOCC5)c4)n3)cc12`, for which the growth is -16.2% (active).

Turning to `O=C(N/N=C/c1cccnc1)c1ccccc1Nc1cccc(C(F)(F)F)c1`, the growth was 62.7%.

Turning to `CN1CCN(CCCOc2ccc3ncnc(Nc4ccc(Oc5cccc(C(F)(F)F)c5)c(Cl)c4)c3c2)CC1`, the growth is 3.44% (active).

For the molecule `CN(C)Cc1c(-c2ccccc2)[nH]c2ccccc12`, the growth was 99.4%.

Take `O=C(OC(OC(=O)c1cc(Cl)cc(Cl)c1)c1cccc2ccccc12)c1ccccc1` (stereo not given): the growth was 103%.

On to `CCC(C)C(N)C(=O)NNc1n[nH]c(=S)n1N` (stereo not given), for which the growth was 101%.

On to `CC[C@H](C)[C@@H]1NC(=O)[C@H](Cc2ccc(O)cc2)N(C)C(=O)[C@H](Cc2ccccc2)NC(=O)CN(C)C(=O)[C@@H]2CCCN2C(=O)[C@@H](Cc2ccccc2)N(C)C(=O)[C@H](CC(C)C)NC1=O`, for which the growth was 2.71% (active).

For the molecule `C#CC(=O)Nc1cccc(Nc2nc3c(c(NCc4ccccc4)n2)CCCC3)c1`, the growth is -24.9% (active).

For `CCCCCOc1ccc(/C=N/Nc2cc(C)nc3ccc(Br)cc23)cc1`, the growth is -21.8% (active).

Consider `COc1ccc(OC)c(/C=C/[C@H]2O[C@@H](C)[C@H](O)[C@@H]2O)c1`, for which the growth was 93.2%.

`COc1ccc(C(=O)c2cc(C)c(OC)c(C)c2)c(OC)c1O`: the growth is 23.4%.

For `C=C1C(=O)O[C@H]2[C@H]1CC/C(CNC(=O)/C=C/c1ccc(Br)cc1)=C\CC[C@@]1(C)O[C@@H]21`, the growth is -22.7% (active).

For `O=C(c1ccccc1)N1N=C(c2ccc(-n3ccc(C(F)(F)F)n3)cc2)CC1c1ccc[nH]1` (stereo not given), the growth was 75.8%.

Turning to `CS(=O)(=O)Nc1cc(-c2ccc3ncnc(Nc4ccc5[nH]ncc5c4)c3c2)cnc1Cl`, the growth is 75.3%.

Consider `Nc1ncc(C#Cc2cncc(NC(=O)c3cccc(C(F)(F)F)c3)c2)c2cccnc12`, for which the growth was 36.8%.

For `CCOC(=O)Oc1c(OC)cc(C(=O)O[C@@H]2C[C@@H]3CN4CCc5c([nH]c6cc(OC)ccc56)[C@H]4C[C@@H]3[C@H](C(=O)OC)[C@H]2OC)cc1OC`, the growth was 7.97% (active).

Turning to `O=C1Nc2ccccc2/C1=C\c1cccc(/C=C2/C(=O)Nc3ccccc32)n1`, the growth is -30% (active).

On to `NC(=O)CN1CCN(c2ccccc2Cl)CC1`, for which the growth was 111%.

As to `CSc1nnc2c(=O)n(C)c(=O)n(C)c2n1`, the growth is 106%.

Turning to `NC(=O)c1cccc(-c2ccccc2N2CCCCC2)c1`, the growth was 91.1%.

In the case of `COc1cnccc1-c1nc2ccc3[nH]ncc3c2c2c1CCCC2`, the growth was 28.2%.

Regarding `c1ccc(-c2nnc(Nc3ccc4c(c3)OCCO4)o2)c(NCc2ccncc2)c1`, the growth was 21.1%.

In the case of `CNC(=O)Nc1ccc(-c2nc(N3CCOCC3)nc3c2cnn3C2CCOCC2)cc1`, the growth is 11.9%.

For `O=C(N/N=C/c1ccc(O)c(O)c1)c1sc2ccccc2c1Cl`, the growth is 43.7%.

Take `COc1cc(C2CC(c3cccc(Nc4ccncc4)c3)=NN2c2ccccc2)cc(OC)c1OC` (stereo not given): the growth is 1.73% (active).

Regarding `Nc1ccccc1NC(=O)c1ccc(CN2CCC/C(=C\c3cccc(Cl)c3)C2=O)cc1`, the growth is 1.63% (active).

As for `C[C@H]1[C@H](C)CC[C@]2(CO)CC[C@]3(C)C(=CC[C@@H]4[C@@]5(C)CCCNC(C)(C)[C@@H]5CC[C@]43C)[C@H]12`, the growth is -45.6% (active).

In the case of `O=c1[nH]nc(-c2ccc(Br)cc2)cc1Cc1ccc(O)cc1`, the growth is 17.9%.

`CC1(C)CC[C@]2(C(=O)NCC#CCN3CCOCC3)CC[C@]3(C)C(=CC[C@@H]4[C@@]5(C)Cc6c([nH]c7ccccc67)C(C)(C)[C@@H]5CC[C@]43C)[C@@H]2C1`: the growth was 72.3%.

As for `COc1ccc(C(=O)/C=C/c2cn(Cc3ccc(Cl)cc3)c3ccccc23)cc1`, the growth is 39.8%.
